Results on twelve compounds are retold here after PubChem BioAssay (NCI).

What all share (assay): NCI-60 one-dose screen, 48 h (100 = growth as untreated, 0 = no growth, -100 = all killed)
What all share (details): 10 µM unless noted

Test [1] relates to SR leukemia.
For test [2], the system named is RPMI-8226 leukemia.
In test [3] the test system is OVCAR-8 ovarian.
The test system of test [4] is OVCAR-5 ovarian.
For test [5], the system named is OVCAR-4 ovarian.
Test [6] concerns SK-OV-3 ovarian.
For test [7], the system named is IGROV1 ovarian.
In test [8] the test system is OVCAR-3 ovarian.
Test [9] relates to HS 578T breast.
The test system of test [10] is NCI/ADR-RES ovarian.

The panel holds about 83,000 compounds, 20% with a hit somewhere; the sample as a whole holds those more often.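 Plates (96-well) were seeded with cells, treated with compound at one concentration, and incubated for 48 hours before percent growth was determined.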 Values without a mark were called inactive. Active and inactive are the calls of the source. How the source made its calls: active means growth percent below 10; inactive means the rest.

Take `O=C(/C=C/c1ccc(F)cc1)Nc1ncc(Cc2ccc(F)cc2)s1`: the growth in test [1] was 25.2%; in test [2] it was 44.9%; in test [3], 51.9%; in test [4] it was 62.8%; in [5], 64.3%; in test [6], 41.4%. Moreover, the growth in test [7] was 46.8%; in test [8], 12.4%; in [9], 23%; in test [10] it was 35.5%.

On to `CON1CCC[C@]2(C)[C@H]3CC[C@@H]4[C@H]5[C@@H](O)C(C)(C)CC[C@]5(CO)CC[C@@]4(C)[C@]3(C)CC[C@H]2C1(C)C`, for which the growth is 88.4% in [1]; 89.1% in test [2]; 95.2% in test [3]; 102% in test [4]; 100% in test [5]; 90.1% in [6]. For the same compound, the growth in test [7] was 103%; in test [8], 104%; in test [9], 108%; in [10], 111%.

Consider `O=C1CCCCN1CCCCC#Cc1cccc(C#Cc2cccnc2)c1`, for which the growth is -46.3% (active) in test [1]; 49.7% in [2]; 89.2% in test [3]; 101% in test [4]; 93.8% in [5]; 109% in test [6]. For the same compound, the growth in test [7] was 79.4%; in test [8], 89.7%; in [9], 88%; in test [10], 72.7%.

With `COc1ccc(Oc2nc(Nc3ccc(N4CCOCC4)cc3)ncc2NC(=O)c2cccc(C(F)(F)F)c2)cc1`, the growth in test [1] was 35.7%; in [2], 59.8%; in [3] it was 78.5%; in test [4], 111%; in test [5], 96.4%; in test [6] it was 85.7%. Also, the growth is 88.5% in [7], 82.7% in [8], 91.4% in test [9] and 79.7% in test [10].

Turning to `Clc1ccc2c(c1)N(c1ncnc3ccc(-c4cnc5[nH]ccc5c4)cc13)CC2`, the growth in test [1] was 1.86% (active); in [2] it was 26%; in test [3], 27.9%; in test [4], 39.1%; in test [5] it was 0.279% (active); in [6], 28.3%. In addition, the growth in test [7] was -24% (active); in test [8], 21.5%; in test [9], 1.12% (active); in [10], 33.3%.

With `Cc1ccc(Cc2cnc(NC(=O)c3cc(C)oc3C)s2)cc1`, the growth is 29.7% in test [1]; 73.6% in test [2]; 87.7% in test [3]; 67.6% in [4]; 70.2% in test [5]; 84.3% in test [6]. In addition, the growth in [7] is 62%; in test [8], 81.4%; in [9], 82.9%; in test [10], 67.4%.

For `Nn1c(-c2ccc(Cl)cc2)nc2c(-c3ccc(Cl)cc3)nc3ccc(Cl)cc3c2c1=O`, the growth in test [1] was -62.1% (active); in [2] it was 30.1%; in test [3] it was 11.6%; in test [4], 68.7%; in [5], -78.1% (active); in [6], 20.3%. Moreover, the growth in test [7] is 7.14% (active); in test [8], -81.5% (active); in test [9] it was -14.1% (active); in test [10], 52.4%.

For the compound `N#Cc1cc(-c2ccnc(Nc3ccc(NC(=O)CCl)cc3)n2)ccc1N1CCCC1`, the growth was 1.78% (active) in test [1]; -24.3% (active) in test [2]; 6.56% (active) in [3]; -9.19% (active) in [4]; -20.8% (active) in test [5]; -48.6% (active) in [6]. The growth was -1.3% (active) in test [7], -46% (active) in [8], 12.6% in test [9] and 10.9% in [10].

Regarding `O=C(NCCCN1CCCCC1)c1ccc(-c2nc3ccc4[nH]ncc4c3c3c2CCCC3)cc1`, the growth in test [1] was -18.3% (active); in [2], 29.9%; in [3] it was 62%; in [4], 94.6%; in test [5] it was 54.3%; in [6], 24.9%. Moreover, the growth in test [7] was 29.2%; in [8], 67.5%; in test [9], 14.4%; in [10], 85.2%.

On to `COC1/C=C/OC2(C)Oc3c(C)c(O)c4c(O)c(c(C=NOC(c5ccccc5)c5ccccc5)c(O)c4c3C2=O)NC(=O)/C(C)=C/C=C/C(C)C(O)C(C)C(O)C(C)C(OC(C)=O)C1C` (stereo not given), for which the growth in test [1] is -5.09% (active); in test [2], 3.28% (active); in [3], 24.8%; in test [4], 38.1%; in test [5] it was 15.2%; in test [6], -34% (active). Further, the growth is 29.8% in test [7], 11.9% in [8], -5.16% (active) in test [9] and 28.9% in test [10].

With `CN1CCCc2cc(/C=C3\SC(=S)N(C(Cc4ccc(O)cc4)C(=O)O)C3=O)ccc21` (stereo not given), the growth is 105% in test [1]; 95.8% in [2]; 99.2% in [3]; 101% in test [4]; 98.2% in test [5]; 107% in test [6]. For the same compound, the growth in test [7] was 102%; in test [8] it was 95.5%; in test [9], 102%; in test [10], 100%.

As for `CC1=CC=C(NC(=O)/C=C/c2ccccc2)CC1Nc1nccc(-c2cccnc2)n1` (stereo not given), the growth in test [1] is 15.3%; in test [2] it was 17.2%; in test [3] it was 61%; in test [4], 96.8%; in test [5], 70%; in test [6] it was 57.6%. Besides, the growth was 54.7% in [7], 19.9% in test [8], 44.5% in test [9] and 47.6% in [10].
